Measured values reported in PubChem BioAssay (NCI).
About 83,000 compounds went through this panel and 20% of them were active in at least one assay; those are over-represented in the sample as a whole.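 Plates (96-well) were seeded with cells, treated with compound at one concentration, and incubated for 48 hours before percent growth was determined.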 Calls of active or inactive are those of the source. How the source made its calls: active means growth percent below 10; inactive means the rest.

Legend:
Assay in all cases: NCI-60 one-dose screen, 48 h (100 = growth as untreated, 0 = no growth, -100 = all killed)
Conditions in all cases: 10 µM unless noted
SR leukemia = test system: SR leukemia
OVCAR-8 ovarian = test system: OVCAR-8 ovarian
OVCAR-5 ovarian = test system: OVCAR-5 ovarian
OVCAR-4 ovarian = test system: OVCAR-4 ovarian
SK-OV-3 ovarian = test system: SK-OV-3 ovarian
IGROV1 ovarian = test system: IGROV1 ovarian
OVCAR-3 ovarian = test system: OVCAR-3 ovarian
HS 578T breast = test system: HS 578T breast
NCI/ADR-RES ovarian = test system: NCI/ADR-RES ovarian
RPMI-8226 leukemia = test system: RPMI-8226 leukemia

Measured: growth

Cc1ccccc1NC(=O)Cc1csc2[n+]1C(=O)/C(=C/c1ccc([N+](=O)[O-])cc1)S2
inactive: SR leukemia 79.7% | OVCAR-8 ovarian 97.9% | OVCAR-5 ovarian 98.4% | OVCAR-4 ovarian 83.6% | SK-OV-3 ovarian 90.1% | IGROV1 ovarian 103% | OVCAR-3 ovarian 97.8% | HS 578T breast 98.6% | NCI/ADR-RES ovarian 100%

CC(=O)c1ccc2c(c1)CCc1ccccc1-2
inactive: SR leukemia 103% | OVCAR-8 ovarian 109% | OVCAR-5 ovarian 88.9% | OVCAR-4 ovarian 98.8% | SK-OV-3 ovarian 101% | IGROV1 ovarian 119% | OVCAR-3 ovarian 125% | HS 578T breast 103% | NCI/ADR-RES ovarian 119%

Oc1ccc2c(c1)CCc1ccccc1-2
inactive: SR leukemia 104% | OVCAR-8 ovarian 106% | OVCAR-5 ovarian 92.4% | OVCAR-4 ovarian 90.9% | SK-OV-3 ovarian 105% | IGROV1 ovarian 116% | OVCAR-3 ovarian 112% | HS 578T breast 96.8% | NCI/ADR-RES ovarian 114%

O=[N+]([O-])c1ccc(N2CCN(Cc3ccccc3)CC2)c2c1no[n+]2[O-]
active: SR leukemia -47.7% | OVCAR-8 ovarian 0.836% | OVCAR-4 ovarian -50.2% | IGROV1 ovarian -42% | OVCAR-3 ovarian -53.7%
inactive: OVCAR-5 ovarian 26.5% | SK-OV-3 ovarian 58.4% | HS 578T breast 30.5% | NCI/ADR-RES ovarian 24.5%

Nc1nc(N)c2cc(Sc3cccc(C(F)(F)F)c3)ccc2n1
active: SR leukemia -27.1%
inactive: OVCAR-8 ovarian 31% | OVCAR-5 ovarian 45.1% | SK-OV-3 ovarian 63.9% | IGROV1 ovarian 21.9% | OVCAR-3 ovarian 25.4% | HS 578T breast 40.4% | NCI/ADR-RES ovarian 17.7%

Oc1ccccc1N=Cc1ccccc1
inactive: SR leukemia 79.2% | OVCAR-8 ovarian 84% | OVCAR-5 ovarian 104% | OVCAR-4 ovarian 107% | SK-OV-3 ovarian 104% | IGROV1 ovarian 94.5% | OVCAR-3 ovarian 76.2% | HS 578T breast 108% | NCI/ADR-RES ovarian 84.6%

Nc1nc(-c2ccccc2)nc(N)c1N=O
inactive: SR leukemia 27.4% | OVCAR-8 ovarian 54.3% | OVCAR-5 ovarian 96.9% | OVCAR-4 ovarian 83.9% | IGROV1 ovarian 68.6% | OVCAR-3 ovarian 27.7% | HS 578T breast 65% | NCI/ADR-RES ovarian 78.5%

COC(=O)c1cc([N+](=O)[O-])cc([N+](=O)[O-])c1Cl
active: OVCAR-3 ovarian -44.7%
inactive: SR leukemia 30.9% | OVCAR-8 ovarian 76.1% | OVCAR-5 ovarian 97.9% | OVCAR-4 ovarian 61% | SK-OV-3 ovarian 102% | IGROV1 ovarian 95.7% | NCI/ADR-RES ovarian 99.1%

NNc1ccc(Cl)cc1Cl
inactive: SR leukemia 57.3% | OVCAR-8 ovarian 52.7% | OVCAR-5 ovarian 88.8% | OVCAR-4 ovarian 89.2% | SK-OV-3 ovarian 69.7% | OVCAR-3 ovarian 87.4% | HS 578T breast 84.1% | NCI/ADR-RES ovarian 53.5%

O=[N+]([O-])CC(O)c1ccccc1 (stereo unspecified)
inactive: SR leukemia 88.2% | OVCAR-8 ovarian 97.7% | OVCAR-5 ovarian 95.7% | OVCAR-4 ovarian 93.8% | SK-OV-3 ovarian 118% | IGROV1 ovarian 112% | OVCAR-3 ovarian 121% | HS 578T breast 125% | NCI/ADR-RES ovarian 101%

CC1C(c2ccccc2)OCCN1C(=S)Nc1ccc(S(=O)(=O)N2CCCCC2)cc1 (stereo unspecified)
inactive: RPMI-8226 leukemia 80.4% | OVCAR-8 ovarian 92.5% | OVCAR-5 ovarian 87.9% | OVCAR-4 ovarian 106% | SK-OV-3 ovarian 110% | IGROV1 ovarian 106% | OVCAR-3 ovarian 114% | HS 578T breast 85.8% | NCI/ADR-RES ovarian 92.4%

Oc1ccc2ccccc2c1N=Nc1ccccn1
active: SR leukemia 8.18% | OVCAR-4 ovarian -6.48% | NCI/ADR-RES ovarian 0.488%
inactive: OVCAR-8 ovarian 15.6% | OVCAR-5 ovarian 46.8% | SK-OV-3 ovarian 33.6% | IGROV1 ovarian 25% | OVCAR-3 ovarian 20.7%

CCc1cnc2ccccc2c1/C=C/c1ccc(N(C)C)cc1
inactive: OVCAR-8 ovarian 59.5% | OVCAR-5 ovarian 75% | OVCAR-4 ovarian 79.3% | SK-OV-3 ovarian 38.5% | IGROV1 ovarian 42% | OVCAR-3 ovarian 16.9% | HS 578T breast 62.8% | NCI/ADR-RES ovarian 21.8%
active: SR leukemia 4.96%

Cn1ccc(=Nc2ccc(NC(=O)c3ccc(N=c4ccn(C)c5ccc([N+](=O)[O-])cc45)cc3)cc2)cc1
inactive: SR leukemia 107% | OVCAR-8 ovarian 69.3% | OVCAR-5 ovarian 87.9% | OVCAR-4 ovarian 59.4% | SK-OV-3 ovarian 91.4% | IGROV1 ovarian 64.8% | OVCAR-3 ovarian 79.5% | HS 578T breast 100% | NCI/ADR-RES ovarian 106%
